This note sets out measurements from PubChem BioAssay (NCATS).

Records with an inconclusive call do not appear. A call without a number means that no potency is given here. The source made the active and inactive calls. Calls come from the whole dose curve; as a rule, active = well fitted curve in the direction sought with a large enough effect; inconclusive = small, poorly fitted or top-dose-only effect, or another doubt; inactive = no such curve, though single readings can be large; an effect the other way counts as inactive or inconclusive.

Assay [1] deals with Aldehyde dehydrogenase, mitochondrial (Homo sapiens) (UniProt P05091). Put plainly: qHTS for Inhibitors of the Aldehyde Dehydrogenase Family (ALDH2) Primary screen (AID 2061308). Note: nearly all actives have a fitted effect of over 55% in size. As to conditions: ALDH2 enzyme inhibition qHTS, 1536-well; series mostly up to 56 µM. (In general: In qHTS, concentration-response curves come from the screen itself.)
Assay [2] deals with Retinaldehyde dehydrogenase 3 (Homo sapiens) (UniProt P47895). The assay is described as follows: qHTS for Inhibitors of the Aldehyde Dehydrogenase Family (ALDH1A3) Primary screen (AID 2061315). As to conditions: ALDH inhibition qHTS; series mostly up to 56 µM.

For the compound `CN1CCOc2cc(S(=O)(=O)N3CCN(S(=O)(=O)c4c(F)cccc4F)CC3)cnc21`, the Potency result in assay [1] and in assay [2] was “inactive” in each case.
Turning to `O=S1(=O)N=C(Oc2cccc(Br)c2)c2ccccc21`, the Potency entry in assay [1] and in assay [2] was “inactive” throughout.
Turning to `COc1ccc(C(=O)O)cc1COc1ccc(NC(C)=O)cc1`, the Potency entry in assay [1] and in assay [2] was “inactive” throughout.
Turning to `COc1cccc(CN(C)c2ccc([S+](=O)([O-])Nc3nccs3)cc2)c1O`, the Potency result in assay [1] and in assay [2] was “inactive” each time.
With `c1nc(NCc2ccc3c(c2)OCO3)c2cc(-c3ccc4c(c3)OCCO4)ccc2n1`, the Potency entry in assay [1] and in assay [2] was “inactive” in each case.
Regarding `O=C1c2ccccc2C(=O)N1c1cccc2ncccc12`, the Potency result in assay [1] and in assay [2] was “inactive” throughout.
For `COc1ccc(CCC(=O)c2c(O)cc(O)cc2O[C@@H]2O[C@H](CO)[C@@H](O)[C@H](O)[C@H]2O)cc1`, the Potency entry in assay [1] and in assay [2] was “inactive” each time.
On to `Cc1nc(CNc2ncnc3ccc(-c4oc(-c5ccccc5)nc4C)cc23)cs1`, for which the Potency entry in assay [1] and in assay [2] was “inactive” in each case.
With `CCCn1c(C)nc2c(N3CCN(C)CC3)nc(C)nc21`, the Potency entry in assay [1] and in assay [2] was “inactive” each time.
Take `Cc1cc(C)n2ncc(C(=O)N3CCCC3)c2n1`: the Potency entry in assay [1] and in assay [2] was “inactive” each time.
On to `O=C(OCC#CCSc1nnc(-c2cccc3ccccc23)o1)c1ccc(F)cc1`, for which the Potency entry in assay [1] and in assay [2] was “inactive” in each case.
Regarding `N#Cc1nc(NCCCO)nc(Nc2ccccc2)n1`, the Potency entry in assay [1] and in assay [2] was “inactive” in each case.
With `COc1cc(O)c(C(CC(=O)N2CCC(Cc3ccccc3)CC2)c2ccc3c(c2)OCO3)c(OC)c1` (stereo not drawn), the Potency result in assay [1] and in assay [2] was “inactive” each time.
As for `COC(=O)C1=CO[C@@H](O[C@@H]2O[C@H](CO)[C@@H](O)[C@H](O)[C@H]2O)[C@H]2[C@@H]1CC(OC)O[C@@H]2C` (stereo partly drawn), the Potency entry in assay [1] and in assay [2] was “inactive” in each case.
